# Results from publication PMC5540273 (PLoS ONE, 2017).
# Tests used:
# Conditions in all cases: concentration: 1 μM, replicates: in singlicate; n = 1
# [1] = tested on: MTOR
# [2] = tested on: MUSK
# [3] = tested on: MYLK2
# [4] = tested on: MYLK4
# [5] = tested on: MYLK
# [6] = tested on: MYO3A
# [7] = tested on: MYO3B
# [8] = tested on: T1, NDR1
# T1 construct: gene STK38
# [9] = tested on: NDR2
# [10] = tested on: NEK10
# [11] = tested on: NEK11
# [12] = tested on: NEK1
# [13] = tested on: NEK2
# [14] = tested on: NEK3
# [15] = tested on: NEK4
# [16] = tested on: NEK5
# [17] = tested on: NEK6
# [18] = tested on: NEK7
# [19] = tested on: NEK9
# [20] = tested on: T2, NIK
# T2 construct: gene MAP3K14
# 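Further: KINOMEscan kinase panel screen.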
SMILES,%Inh [1] [%],%Inh [2] [%],%Inh [3] [%],%Inh [4] [%],%Inh [5] [%],%Inh [6] [%],%Inh [7] [%],%Inh [8] [%],%Inh [9] [%],%Inh [10] [%],%Inh [11] [%],%Inh [12] [%],%Inh [13] [%],%Inh [14] [%],%Inh [15] [%],%Inh [16] [%],%Inh [17] [%],%Inh [18] [%],%Inh [19] [%],%Inh [20] [%]
O=C(Nc1n[nH]c2cc(-c3cccs3)ccc12)C1CC1 [SB-731284],42,0,87,24,52,0,0,27,0,27,18,0,0,20,39,0,0,0,0,14
Cc1nn2c(=O)cc(N3CCO[C@H](C)C3)nc2n1Cc1cccc(Cl)c1Cl [GSK2373693],61,14,6,2,0,0,0,0,0,0,0,0,18,0,0,75,0,0,0,21
Nc1ncnc2scc(-c3ccc(NC(=O)Cc4cc(F)ccc4F)cc3)c12.O=C(O)C(F)(F)F [SB-731254-M],0,2,38,72,8,29,0,12,25,0,36,20,24,35,16,47,3,0,20,0
O=C(Nc1c(F)cccc1F)c1cc(C(=O)c2ccccc2F)c[nH]1 [GSK1326180],18,0,4,6,0,0,0,0,2,9,16,0,0,0,0,0,0,0,5,0
Cc1cccc(Nc2nc(NCCN)ncc2C(N)=O)c1 [GSK1292139],12,6,5,94.3,8,5,0,21,25,47,3,0,0,31,29,47,0,0,18,0
COc1cccc(-c2nc(-c3ccccc3)[nH]c2-c2ccncc2)c1 [SB-610250],13,0,8,0,0,18,0,9,0,20,26,100,0,11,16,1,4,0,4,0
COc1cc(Nc2nccc(N3CCC(NS(=O)(=O)c4ccc(NC(C)=O)cc4)CC3)n2)cc(OC)c1OC [GSK1379825],16,14,61,0,1,0,0,0,0,17,0,83,1,89,3,100,62,86,45,26
COc1cccc(C2=C(Nc3cccc(O)c3)C(=O)NC2=O)c1 [SB-390771],38,0,0,6,27,17,0,18,0,67,0,0,0,19,2,2,0,7,15,7
Cc1ccc(O)cc1Nc1ccnc2cc(-c3ccc(CN4CCCCC4)o3)ccc12 [GW557777],0,3,0,2,9,4,0,0,4,0,0,0,11,3,0,0,0,9,0,0
